Laboratory results published in PubChem BioAssay AID488890 (Southern Research Specialized Biocontainment Screening …, 2010).
Out of some 320,000 compounds screened, about 1,300 (0.41%) were called active. Another 3% or so got no clear call; they are omitted. How the calls were made is not given here. A selection follows. Measured potencies and affinities stand elsewhere.

Experiment: growth inhibition of non-replicating M. tuberculosis (AID 488890);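 further: plate controls were DMSO cells for no effect and high antibiotic wells for full effect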
Details: Mycobacterium tuberculosis non-replicating, at 25 µM, stronger effect = higher value

SMILES	inhibition [%]
COc1ccc(/C=N/NC(=O)c2c(Br)cnn2C)c2ccccc12	8.73
Cc1cccc(CCNC(=O)Cn2ncc3c([nH]c4ccccc43)c2=O)c1	3.21
COc1ccc(C(=O)NNC(=O)C23CC4CC(CC(C4)C2)C3)c(OC)c1	1.7
COc1ccc(NC(=O)CNC(=O)C23CC4CC(CC(C4)C2)C3)c(OC)c1	7.13
Cc1cc(C)c2sc(N(CCCN(C)C)C(=O)CN3C(=O)c4ccccc4C3=O)nc2c1	16.6
COc1cccc(NC(=O)C2C3C=CC(O3)C2C(=O)NCc2cccnc2)c1 (configuration not stated)	7.86
Cc1nc2ccc(NC(=O)c3ccc(Cl)c([N+](=O)[O-])c3)cc2s1	-1.87
Cc1nc2ccc(NC(=O)c3ccc([N+](=O)[O-])cc3)cc2s1	41.2
COc1cc(-c2c(C#N)c(N)nc3c2c(C)nn3-c2ccc(C)c(C)c2)cc(OC)c1OC	20.3
Cc1ccccc1Nc1c([N+](=O)[O-])cncc1[N+](=O)[O-]	76
COc1ccccc1Nc1c([N+](=O)[O-])cncc1[N+](=O)[O-]	55.7
CCN(CC(=O)NCc1ccc(F)cc1)C(=O)c1ccc2c(c1)OCO2	-2
COc1ccc(C(=O)N2CCN(C)C(=O)[C@@H]2C)cc1OC1CCN(C(C)C)CC1	-16.1
CCn1c(O)c(C=NC2CCCC2)sc1=S	-4.02
Oc1ccc(C=NC2CCCCC2)c(O)c1	-6.4
COCCOC(=O)c1c(C)oc2ccc(OC(=O)c3c(OC)cccc3OC)cc12	0.6
CCOC(=O)Oc1ccc2oc(C)c(C(=O)OCCOC)c2c1	61.6
CC(Oc1cc(Cl)ccc1Cl)C(=O)N/N=C\c1ccnn1C (configuration not stated)	10.1
O=C(C[n+]1cc(-c2ccc(Cl)cc2)n2c1CCCCC2)c1ccccc1	-12.8
CC1CCC(C(C)C)C(OC(=O)C[n+]2cc(-c3ccc(Cl)cc3)n3c2CCC3)C1 (configuration not stated)	49.4
Cc1cc(C)nc(SC2=CS(=O)(=O)c3ccccc32)n1	-0.38
Cn1c(SC2=CS(=O)(=O)c3ccccc32)nc2ccccc21	58
O=C(O)CSc1nnc(-c2ccccc2)o1	-5.91

SMILES	inhibition [%]
CSc1nnc(-c2ccccc2)o1	17.4
CC(C)c1ccc(N(C(=O)c2snc(C(N)=O)c2N)C(C(=O)NC2CCCC2)c2ccncc2)cc1 (configuration not stated)	15.7
COc1ccccc1-c1cc(C(F)(F)F)nc(NCc2cccs2)n1	13.2
Cc1ccc(C(=O)N/C(=C\c2cn(C)c3ccccc23)C(=O)OCCN(C)C)cc1	1.18
CCOC(=O)C1CCN(C(=O)C(C)Oc2ccc(C(=O)c3ccccc3)cc2)CC1 (configuration not stated)	28.6
COc1cc(-c2ccc3oc(-c4ccsc4)cc(=O)c3c2)cc(OC)c1OC	72.1
Cc1ncc([N+](=O)[O-])n1CC(=O)Nc1ccc(F)cc1F	-8.21
CN(Cc1ccccc1)C(=O)Nc1ccc(Cl)cc1	48.8
O=C1N=c2ccccc2=C1c1sc(=S)n(Cc2ccccc2Cl)c1O	-18.1
Cc1cc(C)n(-c2ccc(C(=O)OC(C)C)cc2)n1	5.09
CCOC(=O)c1ccc(-n2nc(C)cc2C)cc1	13.4
CCOc1cc2c(cc1OCC)-n1cccc1C(c1ccccc1F)NC2 (configuration not stated)	19.4
CS(=O)(=O)Cc1ccc(C(=O)N2CCCC2c2cccs2)cc1 (configuration not stated)	0.57
O=C(NC1CCCc2c1cnn2-c1cc(F)cc(F)c1)c1ccccn1 (configuration not stated)	25.6
O=C(NC1CCCc2c1cnn2-c1cc(F)cc(F)c1)c1ccncc1 (configuration not stated)	4.39
CC(C)(C)OC(=O)NCCc1n[nH]c(=S)o1	-4.45
CSc1nc(O)c(N=Nc2ccc(F)cc2F)c(=O)[nH]1	13.2
CCSc1nnc(C(N)Cc2ccccc2)o1 (configuration not stated)	42.5
O=C(CSc1nnc(CNC(=O)c2ccco2)o1)Nc1ccccc1	-9.27
CCSc1nnc([C@@H](N)Cc2ccccc2)o1	4.66
O=C(CSc1nnc(CNC(=O)c2ccco2)o1)c1ccccc1	17.8
CN1CCN(c2ccc(NC(=O)COc3cccc4ccccc34)cc2)CC1	47.4
COc1ccc(C2Sc3nncn3N2Cc2ccc(C#N)cc2)cc1 (configuration not stated)	0.03

SMILES	inhibition [%]
C[C@H](NC(=O)OCc1ccccc1)C(=O)NNC(=O)[C@H](C)NC(=O)OCc1ccccc1	2.12
C[C@H](NC(=O)OCc1ccccc1)c1nnc([C@H](C)NC(=O)OCc2ccccc2)o1	4.86
Cc1ccc(C(=O)NNC(=O)CCC(=O)Nc2cc(C)on2)cc1	3.14
CCOCC(=O)Nc1ccc(OCc2ccccc2)cc1	17.7
CC(C)NC(=O)COc1ccc(OCc2ccccc2)cc1	62.9
Cc1nc(SCCc2ccccc2)[nH]c(=O)c1C	49.5
CC1=C(C(=O)Nc2ccc(C)cc2C)C(c2ccc(C)o2)NC(=O)N1 (configuration not stated)	-0.04
COc1cccc(C(=O)CN(C(=O)c2ccc(Cl)cc2Cl)N2C(=O)c3ccccc3C2=O)c1	-6.55
O=C(O)c1ccc(CNCc2ccc(Cl)cc2)cc1	9.88
Cc1cccc(Sc2c([N+](=O)[O-])ncn2C)c1	22.6
Cn1cnc([N+](=O)[O-])c1Cl	-10.2
N#Cc1ccc(OCC(=O)NCCN2CCOCC2)cc1	2.06
CCOC(=O)C1(CCc2ccccc2)CCN(Cc2cnc(N(C)C)s2)CC1	3.68
Clc1ccccc1CSc1nncn1NC/C=C/c1ccccc1	19.6
CC(C(=O)NC1CCCc2ccccc21)N1C(=O)C2CCCCC2C1=O (configuration not stated)	-6.5
COc1ccc(N2CCN(CCCNC(=O)Nc3ccccc3)CC2)cc1	38.1
COc1ccc(NC(=O)NCCN2CCN(c3cccc(Cl)c3)CC2)cc1	31.4
CC1(C)CC(=O)C2=C(C1)N(c1ccc(F)cc1)C(=O)C2(O)C(F)(F)F (configuration not stated)	-0.41
Cc1cc(C(=O)Nn2cnc3ccccc3c2=O)ccc1[N+](=O)[O-]	-2.65
Cn1c(=O)c([N+](=O)[O-])c(NCCc2ccccc2)c2ccccc21	30.3
CC(C)c1c(C(=O)N/N=C/c2ccc(OCc3ccc(F)cc3)cc2)nnn1-c1nonc1N	1.61
CCCCOc1ccc(C(O)C(CN2CCCCC2)c2ccccc2)cc1 (configuration not stated)	12.8
CCCOc1ccc(C(=O)C(c2ccccc2)N2CCOCC2)cc1 (configuration not stated)	33.3

SMILES	inhibition [%]
CCOC(=O)C(CN1CCCC1)c1ccccc1 (configuration not stated)	4.41
CN(C)CC(c1ccccc1)c1ccccc1	-13.3
CCOc1ccc(C(=O)C(c2ccccc2)N2CCOCC2)cc1 (configuration not stated)	56.8
CCC(C(=O)c1ccc(O)cc1)c1ccccc1 (configuration not stated)	21.7
CCOc1ccc(C(O)C(CN2CCOCC2)c2ccccc2)cc1 (configuration not stated)	-1.32
CC(CN1CCCC1)OC(=O)C(c1ccccc1)c1ccccc1 (configuration not stated)	10.8
CCCCN(C(=O)Cc1ccc2c(c1)OCCO2)c1c(N)n(CCC)c(=O)[nH]c1=O	-17.1
O=C(NCC(=O)N1CCN(C(c2ccccc2)c2ccccc2)CC1)c1ccc(Br)o1	13.5
CCOc1ccc2nc(SCC(=O)N3CCN(C(=O)c4ccco4)CC3)sc2c1	28.7
C/C(=N/NC(=O)c1cnccn1)c1ccncc1	-12.7
Cc1nc(Cl)c(S(N)(=O)=O)c(C)c1Cl	-6.51
CC(C)Sc1nc2[nH]ncc2c(=O)[nH]1	-7.65
O=C(NCCO)c1ccc2c(c1)S(=O)(=O)c1ccccc1C2=O	-6.47
Cc1ccc(S(=O)(=O)NC(=O)c2ccccc2F)cc1	-3.32
CCCOc1cccc(C(=O)NCCNC(=O)c2ccco2)c1	-5.82
N#Cc1ccccc1Cn1c(=O)n(CCC(=O)NCc2ccco2)c(=O)c2ccccc21	0.99
CCC1(CC)C(=O)NN(c2ccccc2)C1=O	-21.9
O=C(CCNC(=O)Cn1ccc2ccccc2c1=O)NCCN1CCc2ccccc2C1	19.7
O=C(C1=NN[C@@H]2C(=O)N(c3cccc(C(F)(F)F)c3)C(=O)[C@H]12)c1ccc2ccccc2n1	-0.67
COc1ccc(C(=O)C(c2ccccc2)N2CCOCC2)cc1 (configuration not stated)	18.6
COc1ccc(C(O)(C2CCCCC2)C(CN2CCCC2)c2ccccc2)cc1 (configuration not stated)	47
COc1ccc(C2C(C(=O)N3CCN(c4ccccc4)CC3)c3ccccc3C(=O)N2C)cc1 (configuration not stated)	16.5
Cc1ccc(S(=O)(=O)N2CCCCC2C(=O)Nc2ccc(N(C)C)cc2)cc1 (configuration not stated)	20

SMILES	inhibition [%]
Cc1cc(NC(=O)c2c(F)cccc2F)n(-c2nc3ccccc3[nH]2)n1	76.6
Cc1cc(Nc2ccccc2)n(-c2ccc(Br)cc2)n1	66.6
Cc1cc(NC(=O)c2ccc(F)cc2F)n(-c2nc3ccccc3[nH]2)n1	14.7
Cc1cc(Nc2ccccc2)n(-c2ccccc2)n1	6.71
CCOC(=O)C(=O)Nc1cc(C)nn1-c1nc2ccccc2[nH]1	73.2
Cc1cc(NC(=O)c2ccccc2)n(-c2nc3ccccc3[nH]2)n1	49.6
Cc1cc(NC(=O)c2cccs2)n(-c2nc3ccccc3[nH]2)n1	76.4
COc1cccc(OC)c1C(=O)Nc1cc(C)nn1-c1nc2ccccc2[nH]1	20.1
Cc1ccsc1C(=O)N1CCC(N2CCC(C(=O)NCC3CCCO3)CC2)CC1 (configuration not stated)	1.59
C[C@H](NC(=O)[C@@H]1CSC2c3ccccc3C(=O)N21)C(=O)NC1CCCC1 (some centres not stated)	-7.65
CCc1ccc(OCC(=O)O/N=C(\N)c2ccncc2)cc1	35.7
COc1ccc(N2CCN(CC(O)COCc3ccccc3)CC2)cc1 (configuration not stated)	-6.85
Cc1cc(Nc2nc3ccccc3[nH]c2=O)n(-c2ccccc2)n1	3.53
Cc1cc(NC(=O)CC#N)n(-c2nc3ccccc3[nH]2)n1	-8.39
Cc1cc(F)ccc1NC(=O)c1cc(S(=O)(=O)N2CCCC2)cn1C	-14.1
O=[N+]([O-])c1ccc(-c2nc(-c3ccncc3)no2)cc1	-0.83
O=[N+]([O-])c1cccc(-c2nc(-c3ccncc3)no2)c1	1.9
COc1ccc(Oc2cccc(Cl)c2CNC(=O)c2ccccc2C(=O)O)cc1	22.3
CC1=Nc2ccccc2/C1=C/c1sc(=O)n(CC(=O)N2CCCC2)c1O	24
CC1=Nc2ccccc2/C1=C/c1c(O)n(C)c(=O)[nH]c1=O	3.78
